Compound activity: PubChem BioAssay, Johns Hopkins Ion Channel Center
KCNQ2 inh = inhibitors of rat KCNQ2 potassium channel | O88943 | CHO-K1 KCNQ2, FluxOR thallium flux, 20 min; active compounds read low | B-score at 10 µM | 1.1% of 310,000 active | AID 2156;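 active = fluorescence ratio B-score at most minus 3 library SDs, with starting brightness B-score within 2 library SDs, cut at about -5.5 in these data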
KCNQ2 pot = enhances the rat KCNQ2 potassium channel | 0.54% of 310,000 active | B-score at 10 µM | AID 2239 | CHO-K1 KCNQ2, FluxOR thallium flux fluorescence; active compounds read high;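 active = fluorescence ratio B-score at least 3 SD of library B-scores, with initial fluorescence B-score within 3 of them, cut at about 5.3 in these data; same plate scores as AID 2156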;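 also: B-score of peak minus minimum over baseline fluorescence ratio after K+ and Tl+ stimulus; positive B-score means potentiation of KCNQ2 with more thallium influx and brighter signal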
Numbers stand for hits; i = inactive; nt = not tested or not shown. The list is not random: actives were taken first. Their share in the collection is about 1.6%.

SMILES	KCNQ2 inh	KCNQ2 pot
Cc1c2cnn(CC(=O)N3CCC4(CC3)OCCO4)c(=O)c2c(C)n1Cc1ccc(F)cc1	i	i
Cc1cc(OCC(=O)NCc2ccc(S(N)(=O)=O)cc2)c2c3c(c(=O)oc2c1)CCC3	i	i
CCCCn1c(C)c(C(=O)OCC)c2c(CN3CCCC3)c(O)ccc21	i	nt
O=C(Cn1ncc2c3ccccc3n(Cc3ccccc3F)c2c1=O)N1CCC2(CC1)OCCO2	i	16
COc1cc(C)c(-c2nc(CN3C[C@@H]4C[C@@H](C3)c3cccc(=O)n3C4)c(C)o2)cc1C	-5.8	i
C[n+]1c(-c2ccccc2)cc(-c2ccc(Cl)cc2)cc1-c1ccccc1	i	i
CCN(CC)P(=O)(/C=C(\Cl)c1ccccc1)/C=C(\Cl)c1ccccc1	-5.9	i
COc1ccc(OP(=O)(Nc2ccccc2)Nc2ccccc2)cc1	i	nt
CC(C)n1c(=O)c(C=Nc2ccc(S(N)(=O)=O)cc2)c(O)n(Cc2ccco2)c1=O	i	i
O=C1NC(=S)NC(=O)C1=Cc1ccc(Br)s1	i	nt
CN1CCC(N(C)c2nc(-c3ccc([N+](=O)[O-])cc3)nc3ccccc23)CC1	-6	i
COc1cc(CN2CC3CC(C2)c2cccc(=O)n2C3)cc(OC)c1OC (centres undefined)	i	i
Cc1cc(OCC(=O)NC(Cc2ccc(Cl)cc2)C(=O)O)c2c3c(c(=O)oc2c1)CCCC3 (centres undefined)	i	i
CCOC(=O)c1ccccc1C(=O)OCC	i	i
Oc1ccccc1CN(CCc1ccccc1)Cc1ccccc1	-6	i
Cn1cccc1/C=C1/C(=O)NC(=S)N(Cc2ccc(F)cc2)C1=O	i	nt
CCc1ccc(CNCCc2ccc(F)cc2)cc1	i	nt
CC/C=C/CC(=O)N[C@@H](c1ccccc1)[C@@H](O)C(=O)O[C@H]1C[C@@]2(O)[C@@H](OC(=O)c3ccccc3)C3[C@](C)(C(=O)[C@H](OC(C)=O)C(=C1C)C2(C)C)[C@@H](O)C[C@H]1OC[C@@]31OC(C)=O (some centres undefined)	-5.6	i
CC(C)n1c(=O)c(C=Nc2cccc([N+](=O)[O-])c2)c(O)n(CCc2ccccc2)c1=O	-6.7	i
Cc1ccc(N2C(=O)CC(=O)NC2=O)cc1Cl	i	nt
Cc1nc2ccc(Br)cc2c(=O)n1-c1ccc([N+](=O)[O-])c(C(F)(F)F)c1	i	nt
Cc1ccc2cc(CNCCc3ccccc3C)c(=O)[nH]c2c1	i	i
CN[C@H]1C[C@H]2O[C@@](C)([C@H]1OC)n1c3ccccc3c3c4c(c5c6ccccc6n2c5c31)C(=O)NC4	i	9.3
COc1ccccc1N1CCN(Cc2ccc(SC)cc2)CC1	i	i
CN(CCc1ccccc1)Cc1ccccc1[N+](=O)[O-]	i	nt
SMILES	KCNQ2 inh	KCNQ2 pot
Oc1ccccc1C1NCc2ccccc2-n2cccc21 (centres undefined)	i	nt
O=P(Nc1cccc(Cl)c1)(Oc1ccccc1)Oc1ccccc1	-5.6	i
N=C1SCC(=O)N1Cc1ccccc1	i	i
COc1ccc(-c2nc3ccc(C(=O)N4CCC5(CC4)OCCO5)cc3nc2-c2ccc(OC)cc2)cc1	i	nt
CCCCn1c(=O)c(C(=O)NCCc2ccccc2)c(O)c2ccccc21	i	nt
Cc1ccc(N2C(=O)NC(=O)C3(Cc4ccccc4N4CCN(c5ccccc5)CC43)C2=O)cc1 (centres undefined)	-7.1	i
Nc1ccc(CCN2CCN(c3cccc(C(F)(F)F)c3)CC2)cc1	i	i
COc1cccc(NP(=O)(Oc2ccccc2)Oc2ccccc2)c1	i	nt
CCOc1cccc(C2NCc3ccccc3-n3cccc32)c1O (centres undefined)	-6.8	i
